Results taken from PubChem BioAssay (EPA / NIEHS).
Activity calls are given as the source filed them. Rule for the calls: active = hit-call score of the fitted dose curve at least 0.9, where 1 is the maximum; inactive = score below 0.9.

What follows are compounds tested against Myc proto-oncogene protein (Homo sapiens) (UniProt P01106) (assay: ATG_Myc_CIS: Attagene CIS-FACTORIAL HepG2 Assay for human Myelocytomatosis (Myc) Proto-Oncogene Transcription Factor (AID 2282990)). Conditions: HepG2, Attagene cis-reporter transcription factor activity; actives raise or lower the signal.
Sequence of Myc proto-oncogene protein (Homo sapiens) (P01106 whole entry, looked up): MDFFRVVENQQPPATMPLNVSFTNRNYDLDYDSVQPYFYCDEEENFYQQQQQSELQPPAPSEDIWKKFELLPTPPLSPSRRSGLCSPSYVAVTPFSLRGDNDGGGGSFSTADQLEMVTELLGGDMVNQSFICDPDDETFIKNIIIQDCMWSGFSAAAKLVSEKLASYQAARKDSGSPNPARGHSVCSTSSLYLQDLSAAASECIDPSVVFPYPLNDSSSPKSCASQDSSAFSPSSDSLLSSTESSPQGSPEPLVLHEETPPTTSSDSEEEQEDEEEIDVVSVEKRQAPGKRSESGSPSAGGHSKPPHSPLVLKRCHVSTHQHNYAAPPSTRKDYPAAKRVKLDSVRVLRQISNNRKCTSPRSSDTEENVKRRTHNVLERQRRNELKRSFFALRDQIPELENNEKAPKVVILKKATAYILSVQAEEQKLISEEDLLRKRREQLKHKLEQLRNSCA
Procedure, shortened: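 Cells of the HepG2 human liver line bear multiple cis-driven reporter transcription units. Reporter mRNA after 24 h exposure is reverse-transcribed, amplified, labelled and resolved by capillary electrophoresis, with gain- or loss-of-signal fitting relative to DMSO.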

| Compound | outcome | AC50 |
| --- | --- | --- |
| CCCCSCCCC | inactive | – |
| Cc1occc(=O)c1OC(=O)C(C)C | inactive | – |
| CC(C)(C)c1ccc(C(=O)O)cc1 | inactive | – |
| CC1CC(O)CC(C)(C)C1 (stereo not given) | inactive | – |
| CCCOC(=O)c1c(Cl)c(Cl)c(Cl)c(Cl)c1C(=O)OCCC | – | 100 µM (active) |
| CC(C)CCOC(=O)c1ccccc1 | inactive | – |
| O=C(O)c1cccnc1C(=O)O | inactive | – |
| Cc1cccc(Nc2ccccc2)c1 | inactive | – |
| C=C[Si]1(C)O[Si](C)(C=C)O[Si](C)(C=C)O[Si](C)(C=C)O1 (stereo not given) | inactive | – |
| Brc1ccc(Br)c(Br)c1 | inactive | – |
| CCOc1ccc(NC(=O)CC(C)O)cc1 (stereo not given) | inactive | – |
| CS(=O)(=O)OCCCCOS(C)(=O)=O | inactive | – |
| OC[C@H]1O[C@@H]2O[C@H]3[C@H](O)[C@@H](O)[C@@H](O[C@H]4[C@H](O)[C@@H](O)[C@@H](O[C@H]5[C@H](O)[C@@H](O)[C@@H](O[C@H]6[C@H](O)[C@@H](O)[C@@H](O[C@H]7[C@H](O)[C@@H](O)[C@@H](O[C@H]8[C@H](O)[C@@H](O)[C@@H](O[C@H]9[C@H](O)[C@@H](O)[C@@H](O[C@H]1[C@H](O)[C@H]2O)O[C@@H]9CO)O[C@@H]8CO)O[C@@H]7CO)O[C@@H]6CO)O[C@@H]5CO)O[C@@H]4CO)O[C@@H]3CO | inactive | – |
| CCC(=O)OCCOc1ccccc1 | inactive | – |
| COC(=O)C=C(C)CCC=C(C)C | inactive | – |
| CC(=O)OCCCc1ccccc1 | inactive | – |
| OCC(O)c1ccccc1 (stereo not given) | inactive | – |
| CCCCC(CC)COC(C)=O (stereo not given) | inactive | – |
| CC(C)OCCO | inactive | – |
| Cc1ccc(OC(=O)c2ccccc2O)cc1 | inactive | – |
